High-throughput results deposited in PubChem by several laboratories.
PolyA inh = yeast polyadenylation inhibition; S. cerevisiae SKY197-pL101 polyadenylation reporter, beta-gal luminescence; efflux-impaired pdr1/pdr3 knockout yeast; score 100 = 6 SD above DMSO; activity score, % at 12 µM; 0.02% of 300,000 active;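 active means lowest replicate activity score at least 50, where 100 means six control SD above control mean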;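 further: yeast exposed to compound for 9 h at 30 °C; higher score means more reporter readthrough which indicates perturbed polyadenylation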
Mot1-301 SUMO = SUMOylation pathway inhibition by Mot1-301 growth rescue; S. cerevisiae Mot1-301 growth rescue, ATP luminescence, 38.5C; percent above DMSO median, 100 means doubled; 1% of 320,000 active; growth rescue, % at 18.8 µM;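 active means every valid replicate shows activation above 250% relative to neutral control wells; inactive means the rest, any valid replicate at or below 250%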;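 further: OY570 slx delta 5 strain wells were the positive control but not used for scaling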
NALP1 yeast inh = NALP1 inhibition | 0.61% of 280,000 active | inhibition, % at 10 µM | S. cerevisiae NALP1/ASC/caspase-1 growth, X-gal OD620, 72 h; in the data active means inhibition mostly above about 24%, no sharp cut-off; inactive means mostly below about 32%
NALP3 yeast inh = blocks the NALP3 inflammasome reconstituted in yeast; Yeast reconstituted NLRP3/ASC/caspase-1, beta-gal luminescence, 24 h; inhibition, % at 10 µM; 0.39% of 330,000 active;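 active means inhibition of 50% or more; inactive means inhibition below 50%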;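 further: plate controls were induced DMSO wells for no effect and uninduced yeast grown without galactose for full effect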
NALP3 yeast conf = confirmation of NALP3 inhibitors in yeast; yeast expressing human NALP3, luminescence; shares compounds with NALP3 yeast inh; inhibition, % at 10 µM; AID 435006; 81% of 1,300 active; in the data active means inhibition above about 48%
Casp1 ASC ctr = active in yeast caspase-1-ASC counter-screen for NALP3 inhibitors | shares compounds with NALP3 yeast inh | yeast expressing Caspase-1-ASC, luminescence counter screen | inhibition, % at 10 µM | 66% of 1,000 active | AID 488784
NALP3 retest = retest-confirmed inhibitor of NALP3 in yeast; shares compounds with NALP3 yeast inh; yeast expressing human NALP3, luminescence read-out; inhibition, % at 10 µM; 53% of 1,000 active
Active calls of the source: *. Compounds with a hit are over-represented: about 1.8% of the library has one in this group of screens. Unless noted, no stated cut-off is given here; in the data, active means inhibition above about 50%; inactive means the rest.

For C[C@]12CCC3C(C1CCC2=O)[C@H](O)C[C@H]1C[C@@H](O)CC[C@]31C (some centres undefined) the results were Mot1-301 SUMO 1 and NALP3 yeast inh 11.
`CCOP(=O)(Oc1ccccc1)c1c([N+](=O)[O-])cc(C(F)(F)F)cc1[N+](=O)[O-]` (centres undefined) gave PolyA inh -7, Mot1-301 SUMO -1, NALP1 yeast inh 14 and NALP3 yeast inh 21.
Screening CCCCn1c(=O)c(C(=O)Nc2ccccc2C)c(O)c2ccccc21 returned PolyA inh 0, Mot1-301 SUMO 3, NALP1 yeast inh -23 and NALP3 yeast inh 19.
`CCN1CCN(C(=O)Cc2coc3ccc4ccccc4c23)CC1` gave PolyA inh -5, Mot1-301 SUMO 10, NALP1 yeast inh 12 and NALP3 yeast inh 1.
`CC12CCC3C(CCC4C/C(=N/O)CCC43C)C1CCC2O` (centres undefined) gave PolyA inh -7, Mot1-301 SUMO 4, NALP1 yeast inh 36, NALP3 yeast inh 63*, NALP3 yeast conf 42, Casp1 ASC ctr 63* and NALP3 retest 47.
CCN(CC)c1ccc(N=Cc2c(O)[nH]c(=O)[nH]c2=O)cc1 was read as PolyA inh 5, Mot1-301 SUMO 1, NALP1 yeast inh 16 and NALP3 yeast inh 9.
`COc1cccc(CNCCc2ccc(F)cc2)c1` gave PolyA inh 4, Mot1-301 SUMO -15, NALP1 yeast inh 6 and NALP3 yeast inh 6.
For O=C(COC(=O)Cc1ccccc1)NC(=O)NC1CCCCC1 the results were PolyA inh -12, Mot1-301 SUMO 10 and NALP3 yeast inh -4.
Screening CCN(CC)c1ccc(/C=C/[N+](=O)[O-])cc1 returned PolyA inh -16, Mot1-301 SUMO 153, NALP1 yeast inh -12 and NALP3 yeast inh 11.
C[C@@H]1C[C@@H]([C@H](O)CC2CC(=O)NC(=O)C2)C(=O)[C@@H](C)C1 was read as Mot1-301 SUMO 247, NALP3 yeast inh 97*, NALP3 yeast conf 98*, Casp1 ASC ctr 99* and NALP3 retest 98*.
CCC1C=CC=CC[C@H](C)[C@@H](O)[C@](C)(O)C(=O)[C@@H](C)[C@H](O)[C@@H](C)C(=O)[C@H](C)[C@@H](O)[C@H](C)C=CC(=O)OC2[C@@H](C)C(CC1)OC1(CC[C@@H](C)C(C[C@H](C)O)O1)[C@@H]2C (some centres undefined) was read as Mot1-301 SUMO 41, NALP3 yeast inh 82*, NALP3 yeast conf 88*, Casp1 ASC ctr 57* and NALP3 retest 72*.
CC(=O)O[C@@]12CO[C@@H]1C[C@H](O)[C@@]1(C)C(=O)[C@H](O)C3=C(C)[C@@H](O)C[C@@](O)([C@@H](OC(=O)c4ccccc4)C12)C3(C)C (some centres undefined) was read as PolyA inh -6, Mot1-301 SUMO -4, NALP1 yeast inh 20 and NALP3 yeast inh 9.
C[C@]12CCC3C(CC[C@@H]4C[C@H](O)CC[C@]34C)C1CCC2=O (some centres undefined) was read as Mot1-301 SUMO -5, NALP3 yeast inh 73*, NALP3 yeast conf 72*, Casp1 ASC ctr 72* and NALP3 retest 52*.
Screening CN1C(=O)/C(=C/c2cccn2-c2ccc3ccccc3c2)C(=O)NC1=S returned PolyA inh -6, Mot1-301 SUMO 8, NALP1 yeast inh 20, NALP3 yeast inh 56* and NALP3 yeast conf 18.
Screening CCCCP(=O)(O)c1ccccc1 returned PolyA inh 7, Mot1-301 SUMO 4, NALP1 yeast inh 15 and NALP3 yeast inh 4.
C[C@]12CCC3[C@@H](CC[C@H]4C[C@@H](O)CC[C@]34C)C1CCC2=O (some centres undefined) was read as PolyA inh -74, Mot1-301 SUMO 67, NALP1 yeast inh 19, NALP3 yeast inh 59* and NALP3 yeast conf 71*.
C[C@]12CCC(=O)C[C@@H]1CC[C@@H]1[C@@H]2CC[C@]2(C)[C@@H](O)CC[C@@H]12 was read as NALP3 yeast inh 50*, NALP3 yeast conf 55*, Casp1 ASC ctr 60* and NALP3 retest 42.
CC(C)Oc1ccc(CCN)cc1Cl was read as PolyA inh -19, Mot1-301 SUMO -8, NALP1 yeast inh 44*, NALP3 yeast inh 53*, NALP3 yeast conf 57*, Casp1 ASC ctr 35 and NALP3 retest 46.
CCCN1CC(C)C(OC(C)=O)(c2ccccc2)CC1C (centres undefined) was read as PolyA inh 3, Mot1-301 SUMO -8, NALP1 yeast inh 10 and NALP3 yeast inh 1.
C[C@]12CC(=O)CC1CCC1C2CC[C@@]2(C)C1CC[C@@H]2O (some centres undefined) was read as PolyA inh -9, Mot1-301 SUMO 35, NALP1 yeast inh 42*, NALP3 yeast inh 60*, NALP3 yeast conf 61*, Casp1 ASC ctr 63* and NALP3 retest 40.
Screening CC1(C)C(=O)CC[C@@]2(C)C1=CCC1C2CC[C@]2(C)C(=O)CCC12 (some centres undefined) returned Mot1-301 SUMO 3, NALP3 yeast inh 59* and NALP3 yeast conf 48*.
Screening C[C@]12CCC3C(CC[C@@H]4CC(=O)CC[C@]34C)C1CC[C@@H]2O (some centres undefined) returned Mot1-301 SUMO 27, NALP3 yeast inh 68* and NALP3 yeast conf 58*.
COC(=O)C1=C(c2ccc(F)cc2F)C[C@@H]2CC[C@H]1N2C(=O)NC1Cc2ccccc2C1 was read as Mot1-301 SUMO -3, NALP3 yeast inh -136 and NALP3 yeast conf 22.
`O=C(C1CCCN(c2nnc(-n3cccc3)s2)C1)N1CCC2(CC1)OCCO2` (centres undefined) gave PolyA inh -6, NALP1 yeast inh 41 and NALP3 yeast inh 2.
`C[C@]12CC[C@@H](O)C[C@H]1CC[C@@H]1[C@@H]2CC[C@]2(C)C(=O)CC[C@@H]12` gave PolyA inh 14, Mot1-301 SUMO -3, NALP3 yeast inh 66*, NALP3 yeast conf 72*, Casp1 ASC ctr 70* and NALP3 retest 60*.
For C[C@]12CC[C@H](O)C[C@H]1CC[C@@H]1[C@@H]2CC[C@]2(C)C(=O)CC[C@@H]12 the results were NALP3 yeast inh 54*, NALP3 yeast conf 67*, Casp1 ASC ctr 65* and NALP3 retest 56*.
`CN1C(=O)C(=Cc2c(OCc3cnc(Cl)s3)ccc3ccccc23)C(=O)N(C)C1=O` gave PolyA inh -6, Mot1-301 SUMO -21, NALP1 yeast inh 2, NALP3 yeast inh 59*, NALP3 yeast conf 58*, Casp1 ASC ctr 72* and NALP3 retest 62*.
Screening CCCCC/C(=N/O)c1c(C)[nH]c2ccccc12 returned PolyA inh -4, Mot1-301 SUMO -19, NALP1 yeast inh 10 and NALP3 yeast inh 9.
For CCCCC/C(=N\O)c1c[nH]c2ccccc12 the results were PolyA inh -32, Mot1-301 SUMO -8, NALP1 yeast inh 8, NALP3 yeast inh 55*, NALP3 yeast conf 57*, Casp1 ASC ctr 53* and NALP3 retest 46.
